The values below come from PubChem BioAssay AID504621 (Broad Institute, 2011).

The campaign covered roughly 310,000 compounds. About 970 (0.31%) were called active.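 Rule for the calls: active = every replicate shows inhibition above about 80%, whatever the replicate mean (limit read from the data); inconclusive = mean inhibition reaches the set limit but some replicate falls short; inactive = the rest.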 The entries come from a sample that favours actives as a whole.

A short description of this test: reduced ATP signal of yeast carrying P. falciparum Hsp90 – S. cerevisiae, BacTiter-Glo luminescence, single point, set 2, antimalarial PfHsp90 inhibitor project, primary screen (AID 504621).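 Note: yeast relying on Plasmodium falciparum Hsp90 in place of its own; 0% = DMSO neutral controls and 100% = 20 µM radicicol positive controls.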 The settings on record: S. cerevisiae expressing PfHsp90, growth, 48 h, at 9.4 µM, active compounds read high.
Take `O=C(c1ccccc1)C(O)(CN1CCCCC1)c1ccccc1` (centres undefined): the inhibition – broadly, the change of the read-out against control, counted positive when it falls – was 8.04% (inactive).
The result for `CCC(=O)OC(Cc1ccccc1)(c1ccccc1)C(C)CN(C)C` (centres undefined) reads 34.8% (inactive); that for `CC1C(=O)OC2CCN3CC=C(COC(=O)C(C)(O)C1(C)O)C23` (centres undefined), 11.4% (inactive); that for `COC1C(O)C(C)OC(OC2CCC3(C=O)C(CCC4C3CCC3(C)C(C5=CC(=O)OC5)CCC43O)C2)C1O` (centres undefined), -24.6% (inactive).
The result for `CC(CC(C#N)(c1ccccc1)c1ccccc1)N1CCCCC1` (centres undefined) reads 13.9% (inactive); that for `CC12CCC(O)CC1CCC1C2CCC2(C)C(C(=O)CC(O)C(F)(F)F)CCC12` (centres undefined), -14.7% (inactive).
The result for `CC12CCC3C(CCC4CC(=O)CCC43C)C1CC(=NO)C2=O` (centres undefined) reads -28.6% (inactive); that for `CCCCCCCCCCCCn1ccc(=N)cc1`, 93.6% (active).
As to `CC(=O)C1(O)CCC2C3CCC4=C(Cl)C(=O)CCC4(C)C3CCC21C` (centres undefined), the inhibition is 7.87% (inactive).
The result for `CCC(C)(O)C(=O)OC1C(=O)OC2CC3C(C)=CC(=O)C(O)C3(C)C3C4(O)OCC23C1C(C)C4O` (centres undefined) reads -25.9% (inactive).
The result for `CC1CC=CCC12C(=O)NC(=S)NC2=O` (centres undefined) reads 3.23% (inactive); that for `CN(C)CC1Oc2ccccc2OC1(O)c1ccccc1` (centres undefined), 102% (active).
The result for `CC(=O)OC1C2(CC3N4C(=O)C5(CO)SSC4(CC31O)C(=O)N5C)OC(C)C(C)(C)C2=O` (centres undefined) reads 11.7% (inactive).
For the compound `CCOC(=O)C1(c2ccccc2)CCN(CC(O)c2ccc(NC(C)=O)cc2)CC1` (centres undefined), the inhibition is -7.12% (inactive).
